Hits are enriched below; roughly 17% of the tested compounds scored in any of these assays.
ATXN2 expr inh: inhibitors of ATXN2 expression; HEK-293 ATXN2-luciferase reporter, luminescence, 24 h; hit rate 0.72% among 360,000; Potency, µM (titrated, usually from 57 µM), inactives show at the highest dose activity change, negative = inhibition, actives largely listed as inhibitors; note: % is set by controls: 0 for no effect and ±100 for the full control effect; nearly all actives have a fitted effect of over 55% in size
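ATXN2-luciferase reporter cells (luciferase flanked by upstream and downstream ATXN2 gene portions) were treated 24 h at 37 °C with compounds at up to 57 uM. SteadyGlo luminescence gave expression; GF-AFC fluorescence gave viability.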
DT40 TDP1 no CPT: qHTS for Inhibitors of human tyrosyl-DNA phosphodiesterase 1 (TDP1): qHTS in cells in absence of CPT | Potency, µM (highest dose often 46.2 µM), without a hit: top-dose activity change, negative = growth inhibition, actives largely listed as inhibitors | hit rate 15% among 420,000 | DT40 Tdp1-/- hTDP1 cells, no CPT, ATP luminescence, 48 h; note: % is set by controls: 0 for no effect and ±100 for the full control effect; nearly all actives have a fitted effect of over 55% in size
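A cellular qHTS used chicken DT40 cells lacking endogenous Tdp1 but carrying stably transfected human TDP1. Compounds were applied without camptothecin, and cell growth kinetics were judged by ATP-dependent luminescence after ≥48 hr.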
HepG2 viability: HepG2 cytotoxicity, counter-screen for TGF-b inhibitors; HepG2 CAGA-GFP viability, ATP luminescence, 18 h; Potency, µM (series often up to 46.1 µM), inactives show at the highest dose activity change, negative = cytotoxicity, actives largely listed as cytotoxic; hit rate 0.76% among 410,000
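HepG2 CAGA-GFP cells (1000/well, DMEM with 1% FBS) received compound, then TGF-beta at 500 pg/mL final, and were incubated 18 hours at 37 degrees C. Viability was read by CellTiter-Glo luminescence. Media-only wells were set as complete cell-killing and DMSO as no toxicity.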
TGFb inhibitor: TGF-b pathway inhibition; HepG2 CAGA-GFP TGF-b/SMAD3 reporter, GFP fluorescence, 18 h; TGF-beta stimulated, 500 pg/mL final; hit rate 1.2% among 410,000; Potency, µM (top dose mostly 46.1 µM), for the others: at the highest dose activity, negative = inhibition, most hits filed as inhibitors; note: % is set by controls: 0 for no effect and ±100 for the full control effect; nearly all actives have a fitted effect of over 65% in size
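First, reporter cells (HEPG2 CAGA-GFP) rested 2 h at 37 degrees C. Next, compounds were pinned in and TGF-beta added to 500 pg/mL final. After 18 h, GFP was imaged per cell and summed per well.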
ATXN viability: reduces viability in counter-screen for ATXN expression inhibitors. S2 cells (HEK-293 line with an ATXN2-luciferase reporter) viability, CellTiter-Fluor protease fluorescence, 24 h. Potency, µM (highest dose often 56.7 µM), hits mostly cytotoxic. hit rate 0.49% among 400,000; note: nearly all actives have a fitted effect of over 40% in size
TDP1 cell CPT: DT40-hTDP1 cell growth loss with CPT; Potency, µM (doses to about 46.2 µM), inactives show at the highest dose activity change, negative = growth inhibition, hits mostly inhibitors; hit rate 12% among 420,000; chicken DT40 Tdp1-/-;hTDP1 cells + 20 nM CPT, ATP luminescence, 48 h; note: % is set by controls: 0 for no effect and ±100 for the full control effect; nearly all actives have a fitted effect of over 55% in size
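Chicken DT40 Tdp1-/- cells complemented with human TDP1, 400 cells/well, exposed to compounds plus 20 nM camptothecin for at least 48 h at 37 C; viability read as ATP content by CellTiter-Glo luminescence.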
Numbers without * were called inactive; i = inactive; ? = inconclusive; . = no result shown. Calls come from the whole dose curve; as a rule, active = well fitted curve in the direction sought with a large enough effect; inconclusive = small, poorly fitted or top-dose-only effect, or another doubt; inactive = no such curve, though single readings can be large; an effect the other way counts as inactive or inconclusive. Potency is the fitted concentration of half-maximal effect.

SMILES	ATXN2 expr inh	DT40 TDP1 no CPT	HepG2 viability	TGFb inhibitor	ATXN viability	TDP1 cell CPT
CCOC(=O)C1CCC(CN(Cc2ccc(Cl)cc2)S(=O)(=O)c2cc(Cl)cc(Cl)c2)CC1 (centres undefined)	-0.5%	10.3µM*	1.1%	22.3%	i	20.6µM*
COP(=O)(OC)C(Nc1ccc(C)cc1)c1ccc(Br)cc1 (centres undefined)	3.6%	-25.6%	-8.4%	4.6%	i	-6.5%
Oc1ccc(Cl)cc1-c1cc(-c2cccc(Br)c2)n[nH]1	8.3%	18.4µM*	-23.2%	-28.8%	i	16.4µM*
COc1ccc(Nc2nc(N)nc(C(F)(F)F)n2)c(OC)c1	4.2%	-2.0%	-37.1%	-7.0%	i	-18.3%
CC1CCN(C(=O)Cn2cc(SCc3ccccc3)c3ccccc32)CC1	.	16.4µM*	-20.4%	-36.8%	.	20.6µM*
O=C(Nc1cccc(Cl)c1Cl)c1cc2nc(-c3ccc4c(c3)OCO4)cc(C(F)(F)F)n2n1	7.1%	6.5%	2.0%	0.9%	i	3.5%
CCOc1ccccc1Nc1cc2n(c(=O)n1)CCc1cc(OC)c(OC)cc1-2	18.8%	14.6µM*	-17.8%	14.0%	i	?
CCCCCc1nnc(NC(=O)c2ccc(N3CCCC3=O)cc2)s1	7.5%	?	-0.2%	-5.8%	i	?
Clc1ccc(CCNc2ncnc3nc[nH]c23)cc1	-4.3%	7.31µM*	-18.3%	-0.4%	i	11.6µM*
CCCS(=O)(=O)N1CCc2cc(OC)c(OC)cc2C1	3.2%	13.6%	-3.4%	7.0%	i	-0.1%
O=C(NCc1ccco1)C1CCN(c2nc3ccccc3n2Cc2ccc(F)cc2)CC1	-10.3%	16.4µM*	15.7%	21.6%	i	?
CC1NS(=O)(=O)c2cc([N+](=O)[O-])ccc21 (centres undefined)	15.4%	-21.8%	.	.	i	-5.5%
COc1ccc(-c2nc(-c3cccs3)c(-c3cccs3)[nH]2)cc1OC	4.3%	16.4µM*	-45.1%	-1.8%	?	?
CC(=O)c1ccc(NC(=O)c2cnc(N3CCCC3)nc2C)cc1	-17.1%	?	-2.7%	?	i	-17.6%
COc1ccc2[nH]cc(CCNc3ncncc3-c3ccccc3C(F)(F)F)c2c1	.	?	.	.	.	16.4µM*
COc1cc(C)ccc1OCCSc1nc2ccc(NC(=O)c3ccc(F)cc3)cc2s1	6.7%	8.2µM*	-5.7%	-1.2%	i	?
CC1=NN(C(C#N)c2cccc([N+](=O)[O-])c2)C(C)(C)C1 (centres undefined)	1.5%	-23.8%	-0.3%	5.2%	i	-9.9%
CCN(CC)C(=O)C1=C(C)N(CCCOC)C(=O)C(CC(=O)NCc2cccc3ccccc23)C1 (centres undefined)	-4.5%	-23.3%	8.1%	0.0%	i	0.4%
O=C(CSc1ccccc1C(=O)NCc1ccccc1)NC12CC3CC(CC(C3)C1)C2	-5.0%	29.1µM*	-6.7%	?	i	?
O=C(N/N=C/c1cc([N+](=O)[O-])ccc1O)C12CC3CC(CC(C3)C1)C2	.	23.1µM*	-4.2%	-17.3%	?	?
CC1Cc2nc(SCC(=O)Nc3nccs3)n(Cc3ccccc3)c(=O)c2S1 (centres undefined)	0.6%	?	-1.8%	?	?	20.6µM*
Cc1ccc(-c2cc(C(=O)Nc3ccccc3C)c3ccccc3n2)o1	4.9%	18.4µM*	-14.5%	20.6%	i	?
Cc1ccc(C)c(NS(=O)(=O)c2cc(C(=O)NCC3CCCO3)ccc2C)c1 (centres undefined)	-7.2%	-23.9%	-3.8%	1.2%	i	-24.8%
COc1ccc(S(=O)(=O)N2CCCCC2c2cc(C(=O)NCc3ccccc3)no2)cc1 (centres undefined)	-14.3%	?	-11.0%	19.7%	?	25.9µM*
Cc1c(Cl)ccc2sc(N3CCN(C(=O)C4CC4)CC3)nc12	0.0%	5.8µM*	-40.9%	17.8µM*	?	11.6µM*
SMILES	ATXN2 expr inh	DT40 TDP1 no CPT	HepG2 viability	TGFb inhibitor	ATXN viability	TDP1 cell CPT
Cn1c(=NC(=O)CCl)sc2ccccc21	?	4.11µM*	11.2µM*	?	31.6µM*	2.59µM*
Cc1ccc(NC(=O)CN2C(=O)CSc3ccc(S(=O)(=O)N4CCCC4)cc32)cc1F	.	23.1µM*	-13.7%	?	.	?
COc1ccc(S(=O)(=O)N[C@@H](C)C(=O)OCC(=O)Nc2cc3oc4ccccc4c3cc2OC)cc1	44.8%	14.6µM*	4.1%	-2.3%	i	?
CC(=O)Nc1ccc(CCc2nc3ccccc3[nH]2)cc1	-1.6%	-4.0%	-7.3%	-2.4%	i	-11.1%
O=C(CSc1cccc2cccnc12)N/N=C/c1cccc(O)c1	.	16.4µM*	-6.3%	-13.7%	?	?
COC(=O)c1ccc(NC(=O)CSc2nc(=O)n3cccc(C)c3n2)cc1	-7.4%	?	-21.9%	-13.3%	i	18.4µM*
O=C1CCC(=O)N1Cc1c(Cl)cccc1Cl	15.3%	-11.5%	3.1%	3.8%	i	0.1%
COc1ccc(OC)c(CN2C(=O)CN(S(C)(=O)=O)CC2(C)C(=O)Nc2c(C)cccc2C)c1 (centres undefined)	.	-3.5%	.	.	.	7.1%
O=C(CCc1ccc(S(=O)(=O)NCc2ccccc2)cc1)NCC1CCCO1 (centres undefined)	-4.7%	?	-1.2%	-1.7%	i	-16.5%
Cc1ccc(-c2cc3nn(-c4ccccc4)c(N)c3c(=O)o2)cc1	22.4%	20.6µM*	-15.2%	1.1%	i	?
CCCCN(CC(=O)NCc1ccc(Cl)cc1)S(=O)(=O)c1ccc2c(c1)OCCO2	6.6%	23.1µM*	-28.2%	-0.4%	i	?
NC(=O)COC(=O)c1ccc(Cl)c(S(=O)(=O)N2CCN(c3ccc(F)cc3)CC2)c1	.	?	2.3%	1.2%	i	-24.7%
CCOC(=O)C1(CCCc2ccccc2)CCN(C(=O)c2cncs2)CC1	-13.8%	23.1µM*	-15.8%	-6.2%	i	18.4µM*

Compound activity from PubChem BioAssay.
